# Data: the supplement of paper PMC9135407
# “And” between values parts separate entries of the source, which are not always exact repeats. Equal entries are not always repeated. Structures can show the parent of a compound that is named as a salt. Hit rate of the full screen: of about 5,800 compounds, about 620 (11%) showed activity. The sample as a whole holds a higher share of actives than the screen did. Unmarked numbers belong to inactive results.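 How the source made its calls: active = score above a cut-off or among the top three wells of a plate; in these data no inactive exceeds 0.85.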
# Test system: primary human hepatic stellate cells (donor 1)
# Assay: scaled lipid accumulation score (0 = DMSO-like, 1 = nortriptyline-like); higher = stronger HSC inactivation (lipid re-accumulation), active = hit call of the paper
# Conditions: 48 h
# [1] = library stock concentration: 10 mM
# [2] = library stock concentration: 3.33 mM
# [3] = library stock concentration: 1 mM
# [4] = library stock concentration: 2 mM
# [5] = library stock concentration: 80 uM
# [6] = library stock concentration: 400 uM
smiles,measurement,setting,value
CC(=O)[C@]1(O)Cc2c(O)c3c(c(O)c2[C@@H](O[C@H]2C[C@H](N)[C@H](O)[C@H](C)O2)C1)C(=O)c1ccccc1C3=O [Idarubicin],scaled lipid accumulation score,library stock concentration: 4 mM,0.387
same,scaled lipid accumulation score,[1],≤ -0.07
CC(=O)[C@]1(O)Cc2c(O)c3c(c(O)c2[C@@H](O[C@H]2C[C@H](N)[C@H](O)[C@H](C)O2)C1)C(=O)c1ccccc1C3=O,scaled lipid accumulation score,[1],0.372
CC(=O)[C@]1(O)Cc2c(O)c3c(c(O)c2[C@@H](O[C@H]2C[C@H](N)[C@H](O)[C@H](C)O2)C1)C(=O)c1ccccc1C3=O [Idarubicin HCl],scaled lipid accumulation score,[2],0.288
same,scaled lipid accumulation score,[1],0.179
CCCCN1CCC(CCC(=O)c2cc(Cl)c(N)cc2OC)CC1,scaled lipid accumulation score,[1],0.511
COc1cc(N)c(Cl)cc1C(=O)CCC1CCN(CCNS(C)(=O)=O)CC1,scaled lipid accumulation score,[1],≤ 0
COc1cc(COc2cc(N)c(Cl)cc2C(=O)CCC2CCN(CCNS(C)(=O)=O)CC2)cc(OC)c1.Cl,scaled lipid accumulation score,[1],1.06 (active)
CC(C)(Cc1ccc2ccccc2c1)NC[C@@H](O)COc1cccc(Cl)c1C#N,scaled lipid accumulation score,[2],0.524
same,scaled lipid accumulation score,[1],0.023
CC(C)Oc1ccc(Cc2ccc(NC3=NCCN3)cc2)cc1,scaled lipid accumulation score,[3],0.221
CN(C)C/C=C/C(=O)Nc1cc2c(Nc3ccc(F)c(Cl)c3)ncnc2cc1O[C@H]1CCOC1 [Afatinib (BIBW2992)],scaled lipid accumulation score,[1],0.323
"CN(C)C/C=C/C(=O)Nc1cc2c(Nc3ccc(F)c(Cl)c3)ncnc2cc1O[C@H]1CCOC1 [Afatinib  (TOVOK,  BIBW-2992) (2 mM)]",scaled lipid accumulation score,[4],1.29 (active)
"CN(C)C/C=C/C(=O)Nc1cc2c(Nc3ccc(F)c(Cl)c3)ncnc2cc1O[C@H]1CCOC1 [Afatinib  (TOVOK,  BIBW-2992) (10 mM)]",scaled lipid accumulation score,[1],0.256
CN(C)C/C=C/C(=O)Nc1cc2c(Nc3ccc(F)c(Cl)c3)ncnc2cc1O[C@H]1CCOC1,scaled lipid accumulation score,[5],0.425
same,scaled lipid accumulation score,[6],0.614
same,scaled lipid accumulation score,[1],0.544
CN(C)CC=CC(=O)Nc1cc2c(Nc3ccc(F)c(Cl)c3)ncnc2cc1OC1CCOC1 (stereo not given),scaled lipid accumulation score,[4],0.855 (active)
"CN(C)C/C=C/C(=O)Nc1cc2c(Nc3ccc(F)c(Cl)c3)ncnc2cc1O[C@H]1CCOC1 [Afatinib  (TOVOK,  BIBW-2992) (0.4 mM)]",scaled lipid accumulation score,[6],0.318
CN(C)CC=CC(=O)Nc1cc2c(Nc3ccc(F)c(Cl)c3)ncnc2cc1O[C@H]1CCOC1 [Afatinib (BIBW2992)],scaled lipid accumulation score,[2],1.12 (active)
Cc1cc(/C(=C/Nc2ccc(Cl)cc2)C(=O)Nc2ccc(Cl)cc2)on1,scaled lipid accumulation score,[1],0.332
"CCCCCC#CCC#CCCCCCCCC(=O)O [9,12-Octadecadiynoic Acid]",scaled lipid accumulation score,[3],0.001
Cc1c(C)c2c(c(C)c1O)CCC(C)(CCCC(C)CCCC(C)CCCC(C)C)O2 (stereo not drawn) [Alpha-tochopherol],scaled lipid accumulation score,[1],≤ 0
COc1cc(C[C@H]2C(=O)OC[C@@H]2Cc2ccc(OC)c(OC)c2)ccc1O [Arctigenin],scaled lipid accumulation score,[1],≤ -0.006
C/C(=N\NC(=O)C1C(=O)NCC1c1ccccc1)c1cccc(Br)c1 (stereo not given),scaled lipid accumulation score,[1],≤ -0.001
CCOC(=O)C1=C(N)Oc2ccc(Br)cc2[C@H]1[C@H](C#N)C(=O)OCC,scaled lipid accumulation score,[1],1.15 (active)
CCOC(=O)C1=C(N)Oc2ccc(Br)cc2C1C(C#N)C(=O)OCC (stereo not given),scaled lipid accumulation score,[2],0.391
same,scaled lipid accumulation score,[1],0.006
CCCCCCCCCCCCCCCC(=O)OCC(O)C1OC(=O)C(O)=C1O [L-Ascorbyl 6-palmitate],scaled lipid accumulation score,[2],0.009
same,scaled lipid accumulation score,[1],≤ 0
CC1(CN2CCC(n3c(=O)[nH]c4ccccc43)CC2)OCc2ccccc2-n2cccc21 (stereo not given),scaled lipid accumulation score,[1],0.057
O=C(Nc1cc(Cl)cc2c1[nH]c1cnccc12)c1cccnc1 [IKK Inhibitor X],scaled lipid accumulation score,[2],≤ 0
COc1cc2c(N3CCN(C(=O)Nc4ccc(OC(C)C)cc4)CC3)ncnc2cc1OCCCN1CCCCC1 [Tandutinib (MLN518)],scaled lipid accumulation score,[2],0.295
same,scaled lipid accumulation score,[1],0.406
COc1cc2ncnc(N3CCN(C(=O)Nc4ccc(Oc5ccccc5)cc4)CC3)c2cc1OC,scaled lipid accumulation score,[5],≤ -0.001
same,scaled lipid accumulation score,[6],≤ -0.001
same,scaled lipid accumulation score,[4],≤ -0.001
same,scaled lipid accumulation score,[1],≤ -0.001
COc1cc2c(Nc3ccc(NC(=O)c4ccccc4)cc3)ncnc2cc1OCCCN1CCOCC1 [listing 1 of 4 here],scaled lipid accumulation score,[2],1.06 (active)
same,scaled lipid accumulation score,[1],1.11 (active)
COc1cc2c(Nc3ccc(NC(=O)c4ccccc4)cc3)ncnc2cc1OCCCN1CCOCC1 [listing 2 of 4 here],scaled lipid accumulation score,[5],≤ -0.001
same,scaled lipid accumulation score,[6],≤ -0.009
same,scaled lipid accumulation score,[4],0.256
C#Cc1cccc(Nc2ncnc3cc(OC)c(OCCCCCCC(=O)NO)cc23)c1,scaled lipid accumulation score,[2],0.652
same,scaled lipid accumulation score,[1],0.306
COc1cc2c(Nc3ccc(NC(=O)c4ccccc4)cc3)ncnc2cc1OCCCN1CCOCC1 [listing 3 of 4 here],scaled lipid accumulation score,[1],1.14 (active)
COc1cc2c(Nc3ccc(NC(=O)c4ccccc4)cc3)ncnc2cc1OCCCN1CCOCC1 [listing 4 of 4 here],scaled lipid accumulation score,[1],1.03 (active)
COc1cc2c(N3CCN(C(=O)Nc4ccc(OC(C)C)cc4)CC3)ncnc2cc1OCCCN1CCCCC1 [listing 1 of 2 here],scaled lipid accumulation score,[6],0.045
same,scaled lipid accumulation score,[4],0.538
same,scaled lipid accumulation score,[1],0.65
C#Cc1cccc(Nc2ncnc3cc(OCCOC)c(OCCOC)cc23)c1 [Erlotinib HCl (OSI-744)],scaled lipid accumulation score,[2],≤ 0
same,scaled lipid accumulation score,[1],≤ 0
C#Cc1cccc(Nc2ncnc3cc(OCCOC)c(OCCOC)cc23)c1 [Erlotinib],scaled lipid accumulation score,library stock concentration: 5.1 mM,≤ -0.006
COc1cc2ncnc(Nc3ccc(NC(=O)c4ccccc4)cc3)c2cc1OC [Aurora Kinase Inhibitor II],scaled lipid accumulation score,[2],≤ 0
C#Cc1cccc(Nc2ncnc3cc(OCCOC)c(OCCOC)cc23)c1,scaled lipid accumulation score,[5],≤ -0.009
same,scaled lipid accumulation score,[6],≤ -0.009 and ≤ -0.005
same,scaled lipid accumulation score,[4],≤ -0.009 and ≤ -0.005
same,scaled lipid accumulation score,[1],0.052 and 0.04
COc1cc2ncnc(N3CCN(C(=O)Nc4ccc(Oc5ccccc5)cc4)CC3)c2cc1OC [PDGF Receptor Tyrosine Kinase Inhibitor III],scaled lipid accumulation score,[2],≤ 0
COc1cc2c(N3CCN(C(=O)Nc4ccc(OC(C)C)cc4)CC3)ncnc2cc1OCCCN1CCCCC1 [listing 2 of 2 here],scaled lipid accumulation score,[1],1.24 (active)
C[C@]12C=CC(=O)N[C@@H]1CC[C@@H]1[C@@H]2CC[C@]2(C)[C@@H](C(=O)Nc3cc(C(F)(F)F)ccc3C(F)(F)F)CC[C@@H]12 [Dutasteride],scaled lipid accumulation score,[2],≤ 0
same,scaled lipid accumulation score,[1],0.409
Cc1cc(Nc2nc(-c3ccccc3)nc3ccccc23)n[nH]1 [GSK-3 Inhibitor XIII],scaled lipid accumulation score,[2],≤ 0
CCCCCC=CCC=CCCCCCCCC(=O)OC(COC(=O)CCCCCCCCCCCCCCC)COP(=O)(O)OCCN (stereo not given) [1-Palmitoyl-2-linoleoyl PE],scaled lipid accumulation score,[3],0.006
CCCCC/C=C\C/C=C\C/C=C\CCCCCCC(=O)OCC [Dihomo-.gamma.-Linolenic Acid ethyl ester],scaled lipid accumulation score,[3],0.019
COc1ccc2cc(CC(=O)O)ccc2c1 [6-methoxy Naphthalene Acetic Acid],scaled lipid accumulation score,[3],0.002
CC#CCC(C)[C@@H](O)/C=C/[C@@H]1[C@H]2C/C(=C/CCCC(=O)O)C[C@H]2C[C@H]1O (stereo partly drawn) [15(R)-Iloprost],scaled lipid accumulation score,[3],≤ 0
CC(C)(C(=O)NCC(F)(F)C(F)(F)F)C(=O)N[C@@H]1C(=O)Nc2ccccc2-c2ccccc21,scaled lipid accumulation score,[2],≤ 0
same,scaled lipid accumulation score,[1],≤ 0
CC(=O)Nc1c(I)cc(I)c(C(=O)O)c1I [Acetriazoic acid],scaled lipid accumulation score,library stock concentration: 3.6 mM,0.001
same,scaled lipid accumulation score,[1],≤ -0.027
CSc1nc(-c2ccnc(NC(C)c3ccccc3)c2)c(-c2ccc(F)cc2)[nH]1 (stereo not given) [p38 MAP Kinase Inhibitor III],scaled lipid accumulation score,[2],≤ 0
CCCCCCCCCCCCCCCC(=O)OC(CC(=O)O)C[N+](C)(C)C (racemic) [Palmitoyl-DL-Carnitine chloride],scaled lipid accumulation score,[1],0.446
[O-]/[N+](=N\O[C@@H]1O[C@H](CO)[C@H](O)[C@H](O)[C@H]1O)N1CCCC1 [.beta.-Gal-NONOate],scaled lipid accumulation score,[3],≤ 0
CCCCC/C=C\C/C=C\CCCCCCCC(=O)O [Linoleic acid],scaled lipid accumulation score,[3],≤ -0.021
CCCCC/C=C\C/C=C\CCCCCCCC(=O)O [Linoleic Acid (peroxide free)],scaled lipid accumulation score,[3],0.024
CCCCC[C@H](O)/C=C/[C@H]1C(=O)C[C@H](O)[C@@H]1C/C=C\CCCC(=O)O [Prostaglandin D2],scaled lipid accumulation score,[3],≤ 0
CCCCC[C@H](O)/C=C/[C@H]1C(=O)C[C@H](O)[C@@H]1C/C=C\CCCC(=O)O [Prostaglandin  D2],scaled lipid accumulation score,[3],≤ -0.021
COc1cc2nccc(Oc3ccc(NC(=O)C4(C(=O)Nc5ccc(F)cc5)CC4)cc3)c2cc1OC [Cabozantinib malate (XL184)],scaled lipid accumulation score,[2],0.354
same,scaled lipid accumulation score,[1],0.677
COc1cc2c(Oc3ccc(NC(=O)C4(C(=O)Nc5ccc(F)cc5)CC4)cc3F)ccnc2cc1OCCCN1CCOCC1 [listing 1 of 2 here],scaled lipid accumulation score,[5],0.524
same,scaled lipid accumulation score,[6],0.545
same,scaled lipid accumulation score,[4],0.834
same,scaled lipid accumulation score,[1],0.842 and 0.706
COc1cc2c(Oc3ccc(NC(=O)C4(C(=O)Nc5ccc(F)cc5)CC4)cc3F)ccnc2cc1OCCCN1CCOCC1 [listing 2 of 2 here],scaled lipid accumulation score,[2],1.09 (active)
COc1cc2nccc(Oc3ccc(NC(=O)C4(C(=O)Nc5ccc(F)cc5)CC4)cc3)c2cc1OC,scaled lipid accumulation score,[5],0.011
same,scaled lipid accumulation score,[6],≤ -0.016
same,scaled lipid accumulation score,[4],0.189
same,scaled lipid accumulation score,[2],0.757
same,scaled lipid accumulation score,[1],0.459 and 0.491
